# Experiments:
# Assay in all cases: DAPPL (digital affinity profiling via proximity ligation, sequencing); 10 mM Tris-HCl pH 7.5, 50 mM NaCl, 1 mM DTT, 4% glycerol, room temperature, 30 min; GST-TFs on glutathione beads, 16-mer random dsDNA library, 0.1% formaldehyde crosslink after washing; high values mean tight binding
# GABPA = target: T1, GABPA (Homo sapiens, UniProt Q06546 1-454); settings: protein: recombinant; tags: N-terminal GST; dsDNA, one strand shown
# T1 sequence: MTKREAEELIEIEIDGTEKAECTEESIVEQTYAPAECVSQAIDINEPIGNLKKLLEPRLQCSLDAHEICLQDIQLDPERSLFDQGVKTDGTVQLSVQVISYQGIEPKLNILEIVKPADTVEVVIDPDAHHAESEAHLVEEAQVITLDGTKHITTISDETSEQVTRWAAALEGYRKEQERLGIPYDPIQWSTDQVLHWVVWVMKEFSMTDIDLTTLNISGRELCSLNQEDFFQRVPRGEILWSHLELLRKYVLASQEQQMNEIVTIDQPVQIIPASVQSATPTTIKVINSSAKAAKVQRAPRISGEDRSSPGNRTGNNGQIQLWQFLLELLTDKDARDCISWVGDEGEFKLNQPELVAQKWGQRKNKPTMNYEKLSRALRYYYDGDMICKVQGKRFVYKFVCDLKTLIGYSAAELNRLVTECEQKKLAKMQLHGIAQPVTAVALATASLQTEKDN
# Outline: (§1)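 Human transcription factors were made in yeast as GST fusions, captured on glutathione beads and barcoded with DNA. With a tag-only sample included, the pool was incubated with 200 nmole of a random double-stranded 16-mer DNA library in Tris/NaCl/DTT/glycerol buffer at room temperature for 30 min, then crosslinked with 0.1% formaldehyde after washing, ligated by proximity, amplified and sequenced. For binding signal, each hexamer's read frequency for a factor is divided by its frequency for the tag-only sample.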
# ELF1 = ELF1 (Homo sapiens, UniProt P32519 1-619); settings: protein: recombinant; tags: N-terminal GST; dsDNA, one strand shown
# Outline: as §1
# SPIB = SPIB (Homo sapiens, UniProt Q01892 1-262); settings: protein: recombinant; tags: N-terminal GST; dsDNA, one strand shown
# Outline: as §1
# HSF1 = HSF1 (Homo sapiens, UniProt Q00613 1-529); settings: protein: recombinant; tags: N-terminal GST; chain copies: 3; dsDNA, one strand shown
# Outline: as §1
# SPIC = target: T2, SPIC (Homo sapiens, UniProt Q8N5J4 1-248); settings: protein: recombinant; tags: N-terminal GST; dsDNA, one strand shown
# T2 sequence: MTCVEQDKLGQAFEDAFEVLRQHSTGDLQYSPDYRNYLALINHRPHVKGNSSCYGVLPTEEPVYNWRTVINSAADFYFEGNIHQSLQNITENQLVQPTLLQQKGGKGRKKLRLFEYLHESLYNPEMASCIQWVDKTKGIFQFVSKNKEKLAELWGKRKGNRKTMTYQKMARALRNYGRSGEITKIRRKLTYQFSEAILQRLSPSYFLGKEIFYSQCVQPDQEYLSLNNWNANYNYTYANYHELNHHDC
# Outline: as §1
# ELF4 = ELF4 (Homo sapiens, UniProt Q99607 1-663); settings: protein: recombinant; tags: N-terminal GST; dsDNA, one strand shown
# Outline: as §1
# ELF3 = target: T3, ELF3 (Homo sapiens, UniProt P78545 1-371); settings: protein: recombinant; tags: N-terminal GST; dsDNA, one strand shown
# T3 sequence: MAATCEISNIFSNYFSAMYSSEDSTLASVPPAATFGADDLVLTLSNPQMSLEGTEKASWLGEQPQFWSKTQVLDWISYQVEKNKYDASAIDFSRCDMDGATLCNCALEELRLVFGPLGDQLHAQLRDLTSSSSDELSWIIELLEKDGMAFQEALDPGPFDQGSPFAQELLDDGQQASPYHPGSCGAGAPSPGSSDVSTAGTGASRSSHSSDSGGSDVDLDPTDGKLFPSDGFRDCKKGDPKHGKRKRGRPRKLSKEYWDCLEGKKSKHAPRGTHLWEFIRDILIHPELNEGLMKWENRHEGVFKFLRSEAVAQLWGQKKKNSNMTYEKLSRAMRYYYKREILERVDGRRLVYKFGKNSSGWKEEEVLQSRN
# Outline: as §1
# ERF = target: T4, ERF (Homo sapiens, UniProt P50548 1-548); settings: protein: recombinant; tags: N-terminal GST; dsDNA, one strand shown
# T4 sequence: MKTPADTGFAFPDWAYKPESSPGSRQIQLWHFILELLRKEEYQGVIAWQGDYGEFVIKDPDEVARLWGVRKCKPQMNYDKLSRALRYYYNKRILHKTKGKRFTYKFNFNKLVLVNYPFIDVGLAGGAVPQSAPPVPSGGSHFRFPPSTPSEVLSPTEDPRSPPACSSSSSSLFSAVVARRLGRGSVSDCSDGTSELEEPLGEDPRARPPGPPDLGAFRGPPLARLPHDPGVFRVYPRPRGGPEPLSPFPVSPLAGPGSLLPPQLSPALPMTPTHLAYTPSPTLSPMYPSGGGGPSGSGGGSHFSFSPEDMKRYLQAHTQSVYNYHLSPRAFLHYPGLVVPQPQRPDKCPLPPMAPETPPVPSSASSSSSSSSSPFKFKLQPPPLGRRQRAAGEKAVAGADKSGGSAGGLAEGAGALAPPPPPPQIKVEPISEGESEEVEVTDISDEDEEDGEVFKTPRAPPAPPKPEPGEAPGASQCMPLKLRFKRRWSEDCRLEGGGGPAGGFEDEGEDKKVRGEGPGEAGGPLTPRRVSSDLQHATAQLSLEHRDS
# Outline: as §1
# ETV3L = target: T5, ETV3L (Homo sapiens, UniProt Q6ZN32 1-361); settings: protein: recombinant; tags: N-terminal GST; dsDNA, one strand shown
# T5 sequence: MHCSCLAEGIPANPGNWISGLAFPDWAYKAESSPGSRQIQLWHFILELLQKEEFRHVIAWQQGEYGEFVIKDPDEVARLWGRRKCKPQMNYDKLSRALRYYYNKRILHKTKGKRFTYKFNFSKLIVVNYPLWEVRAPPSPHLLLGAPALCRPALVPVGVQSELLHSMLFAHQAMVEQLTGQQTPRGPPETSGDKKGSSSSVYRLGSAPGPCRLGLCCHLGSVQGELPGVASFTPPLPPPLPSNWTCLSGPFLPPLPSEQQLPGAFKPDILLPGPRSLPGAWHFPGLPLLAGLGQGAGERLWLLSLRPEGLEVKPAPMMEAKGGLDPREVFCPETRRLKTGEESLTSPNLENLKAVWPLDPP
# Outline: as §1
# ETS2 = target: T6, ETS2 (Homo sapiens, UniProt P15036 1-469); settings: protein: recombinant; tags: N-terminal GST; dsDNA, one strand shown
# T6 sequence: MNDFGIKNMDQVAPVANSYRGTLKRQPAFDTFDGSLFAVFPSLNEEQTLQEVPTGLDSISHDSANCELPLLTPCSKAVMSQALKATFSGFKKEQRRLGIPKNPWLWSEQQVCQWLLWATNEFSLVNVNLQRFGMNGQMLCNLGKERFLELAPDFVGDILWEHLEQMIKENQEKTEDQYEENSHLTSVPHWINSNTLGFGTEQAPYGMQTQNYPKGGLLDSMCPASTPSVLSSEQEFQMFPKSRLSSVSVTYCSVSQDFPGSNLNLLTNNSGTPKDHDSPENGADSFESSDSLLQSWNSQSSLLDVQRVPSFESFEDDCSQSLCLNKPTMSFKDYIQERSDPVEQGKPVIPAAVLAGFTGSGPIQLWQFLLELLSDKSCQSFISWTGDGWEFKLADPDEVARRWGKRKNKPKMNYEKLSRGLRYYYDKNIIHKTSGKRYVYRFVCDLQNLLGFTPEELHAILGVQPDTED
# Outline: as §1
# ETV7 = target: T7, ETV7 (Homo sapiens, UniProt Q9Y603 1-341); settings: protein: recombinant; tags: N-terminal GST; dsDNA, one strand shown
# T7 sequence: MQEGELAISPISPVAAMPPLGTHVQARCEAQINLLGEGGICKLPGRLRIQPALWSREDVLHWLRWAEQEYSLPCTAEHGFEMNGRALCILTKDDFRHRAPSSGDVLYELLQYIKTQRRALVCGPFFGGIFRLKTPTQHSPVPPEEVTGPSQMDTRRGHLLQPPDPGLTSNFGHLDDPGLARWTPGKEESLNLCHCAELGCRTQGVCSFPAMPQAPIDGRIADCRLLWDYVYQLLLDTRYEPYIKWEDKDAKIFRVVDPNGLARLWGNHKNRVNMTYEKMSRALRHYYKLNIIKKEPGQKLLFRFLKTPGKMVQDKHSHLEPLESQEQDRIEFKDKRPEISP
# Outline: as §1
# ETV3 = target: T8, ETV3 (Homo sapiens, UniProt P41162-2 1-143); settings: protein: recombinant; tags: N-terminal GST; dsDNA, one strand shown
# T8 sequence: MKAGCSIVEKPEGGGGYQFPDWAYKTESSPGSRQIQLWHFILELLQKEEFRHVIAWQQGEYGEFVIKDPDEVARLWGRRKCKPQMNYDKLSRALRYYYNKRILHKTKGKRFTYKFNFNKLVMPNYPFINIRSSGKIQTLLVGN
# Outline: as §1
# ETV6 = ETV6 (Homo sapiens, UniProt P41212 1-452); settings: protein: recombinant; tags: N-terminal GST; dsDNA, one strand shown
# Outline: as §1
# Sequence of ELF4 (Q99607 whole entry): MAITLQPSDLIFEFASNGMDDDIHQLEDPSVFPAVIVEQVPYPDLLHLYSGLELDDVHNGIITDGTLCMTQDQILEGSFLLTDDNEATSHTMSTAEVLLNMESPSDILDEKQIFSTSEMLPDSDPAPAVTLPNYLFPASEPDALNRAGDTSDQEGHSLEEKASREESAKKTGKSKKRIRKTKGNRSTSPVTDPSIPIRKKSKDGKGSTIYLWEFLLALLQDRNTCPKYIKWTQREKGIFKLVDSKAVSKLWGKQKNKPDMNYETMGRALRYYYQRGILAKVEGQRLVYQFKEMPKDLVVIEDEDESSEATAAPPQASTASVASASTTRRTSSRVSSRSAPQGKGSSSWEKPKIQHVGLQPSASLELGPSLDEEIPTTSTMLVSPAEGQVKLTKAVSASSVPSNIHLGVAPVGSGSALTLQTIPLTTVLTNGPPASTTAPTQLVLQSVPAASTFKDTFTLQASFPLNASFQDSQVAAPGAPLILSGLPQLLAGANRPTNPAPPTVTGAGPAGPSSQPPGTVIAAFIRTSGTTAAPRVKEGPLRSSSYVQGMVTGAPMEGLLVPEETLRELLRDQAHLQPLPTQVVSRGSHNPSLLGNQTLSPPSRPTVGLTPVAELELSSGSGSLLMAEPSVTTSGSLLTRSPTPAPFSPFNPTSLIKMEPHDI
# Sequence of ETV6 (P41212 whole entry): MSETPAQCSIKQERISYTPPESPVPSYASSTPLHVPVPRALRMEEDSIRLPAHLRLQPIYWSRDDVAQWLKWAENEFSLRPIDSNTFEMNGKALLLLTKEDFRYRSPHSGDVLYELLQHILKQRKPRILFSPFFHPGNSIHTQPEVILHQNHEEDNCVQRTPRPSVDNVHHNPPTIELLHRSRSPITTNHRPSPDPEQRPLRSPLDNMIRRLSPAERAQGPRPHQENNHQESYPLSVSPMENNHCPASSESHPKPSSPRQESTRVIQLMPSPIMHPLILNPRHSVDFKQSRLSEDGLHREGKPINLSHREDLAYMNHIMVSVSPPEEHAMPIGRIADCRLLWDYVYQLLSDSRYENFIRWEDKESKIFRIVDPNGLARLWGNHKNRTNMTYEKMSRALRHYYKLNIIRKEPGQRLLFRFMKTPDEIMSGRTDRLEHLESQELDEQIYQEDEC
# Sequence of HSF1 (Q00613 whole entry): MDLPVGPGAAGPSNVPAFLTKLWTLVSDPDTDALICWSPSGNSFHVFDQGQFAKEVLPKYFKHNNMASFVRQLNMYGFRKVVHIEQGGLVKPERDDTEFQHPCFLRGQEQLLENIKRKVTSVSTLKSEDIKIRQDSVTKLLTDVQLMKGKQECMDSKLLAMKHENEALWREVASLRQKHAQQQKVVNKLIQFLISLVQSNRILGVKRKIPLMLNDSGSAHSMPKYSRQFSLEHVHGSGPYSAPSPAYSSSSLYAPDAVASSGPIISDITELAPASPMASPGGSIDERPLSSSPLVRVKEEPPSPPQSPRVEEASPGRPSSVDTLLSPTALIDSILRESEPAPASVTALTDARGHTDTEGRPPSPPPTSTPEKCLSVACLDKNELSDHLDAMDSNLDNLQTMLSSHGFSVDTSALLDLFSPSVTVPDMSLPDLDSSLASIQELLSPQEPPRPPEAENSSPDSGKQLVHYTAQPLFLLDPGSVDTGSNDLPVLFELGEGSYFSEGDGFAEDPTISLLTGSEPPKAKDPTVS
# Sequence of SPIB (Q01892 whole entry): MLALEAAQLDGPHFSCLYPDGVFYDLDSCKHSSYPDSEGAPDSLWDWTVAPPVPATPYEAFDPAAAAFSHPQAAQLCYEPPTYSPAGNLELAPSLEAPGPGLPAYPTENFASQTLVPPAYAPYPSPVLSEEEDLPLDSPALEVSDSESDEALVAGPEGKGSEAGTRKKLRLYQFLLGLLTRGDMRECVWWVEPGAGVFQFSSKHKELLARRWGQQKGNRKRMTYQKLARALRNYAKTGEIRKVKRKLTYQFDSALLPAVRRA
# Sequence of ELF1 (P32519 whole entry): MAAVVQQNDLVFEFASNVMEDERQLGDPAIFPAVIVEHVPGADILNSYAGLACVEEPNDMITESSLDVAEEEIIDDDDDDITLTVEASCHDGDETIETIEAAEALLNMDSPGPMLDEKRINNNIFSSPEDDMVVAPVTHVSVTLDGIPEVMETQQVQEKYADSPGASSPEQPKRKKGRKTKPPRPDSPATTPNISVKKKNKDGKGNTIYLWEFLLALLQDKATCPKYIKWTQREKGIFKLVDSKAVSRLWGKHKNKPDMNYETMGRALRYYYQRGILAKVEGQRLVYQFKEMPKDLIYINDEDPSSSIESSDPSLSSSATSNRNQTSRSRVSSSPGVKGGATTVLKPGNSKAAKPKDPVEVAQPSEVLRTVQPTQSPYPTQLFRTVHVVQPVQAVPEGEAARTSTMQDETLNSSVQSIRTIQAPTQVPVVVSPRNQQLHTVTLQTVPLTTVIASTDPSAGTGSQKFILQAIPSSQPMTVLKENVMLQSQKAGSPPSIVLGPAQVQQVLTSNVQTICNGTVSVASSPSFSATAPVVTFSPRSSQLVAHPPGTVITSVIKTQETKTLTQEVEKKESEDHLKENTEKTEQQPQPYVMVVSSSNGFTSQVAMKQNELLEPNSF
sequence,measurement,setting,value
GCTTAA,binding signal,GABPA,"1.14 fold enrichment (6-mer frequency, TF over GST control)"
same,binding signal,ELF1,"1.11 fold enrichment (6-mer frequency, TF over GST control)"
same,binding signal,SPIB,"1.09 fold enrichment (6-mer frequency, TF over GST control)"
same,binding signal,HSF1,"1.86 fold enrichment (6-mer frequency, TF over GST control)"
same,binding signal,SPIC,"1 fold enrichment (6-mer frequency, TF over GST control)"
same,binding signal,ELF4,"1.02 fold enrichment (6-mer frequency, TF over GST control)"
same,binding signal,ELF3,"1.02 fold enrichment (6-mer frequency, TF over GST control)"
same,binding signal,ERF,"1.03 fold enrichment (6-mer frequency, TF over GST control)"
same,binding signal,ETV3L,"1.05 fold enrichment (6-mer frequency, TF over GST control)"
same,binding signal,ETS2,"1.08 fold enrichment (6-mer frequency, TF over GST control)"
same,binding signal,ETV7,"1.06 fold enrichment (6-mer frequency, TF over GST control)"
same,binding signal,ETV3,"1.13 fold enrichment (6-mer frequency, TF over GST control)"
same,binding signal,ETV6,"1.05 fold enrichment (6-mer frequency, TF over GST control)"

# Source: PMC7862700, “An all-to-all approach to the identification of sequence-specific readers for epigenetic DNA modifications on cytosine”
